Out of some 290,000 compounds screened, about 3,300 (1.1%) were called active. Cut-off read from the data, not from the text of the source: active = binding response below about 67% or above about 130%; inconclusive = no clear call, values can overlap the other calls; inactive = in between. The entries come from a sample that favours actives as a whole.
Each compound was assayed against Mitogen-activated protein kinase kinase kinase 2 (Homo sapiens) (UniProt Q9Y2U5) (assay: wildtype MEKK2 PB1-MEK5 interaction, increase or decrease – biochemical, multiplex bead flow cytometry, Alexa488-MEK5, primary screen (AID 1531)). Conditions: Alexa488-MEK5 binding to MEKK2 WT, at 10 µM, actives lie on both sides.
With CN(C)S(=O)(=O)c1ccc2oc(SCC(=O)Nc3ccccc3F)nc2c1 the binding response (% of control) was 99% (inactive). In the case of CC1(C)S[C@@H]2[C@H](NC(=O)COc3ccccc3)C(=O)N2C1C(=O)OCc1ccccc1 (some centres undefined), the binding response (% of control) is reported as 93% (inactive). For Cc1c(C)c2c(OCC(=O)NCCCO)cc3c(c2oc1=O)CCC(C)(C)O3, the binding response (% of control) was 99% (inactive). With Cc1ccc(NS(=O)(=O)c2cc3c(cc2C)NC(=O)CO3)cc1 the binding response (% of control) was 98% (inactive). In the case of CCc1ccccc1NC(=O)c1ccc2snnc2c1, the binding response (% of control) is reported as 100% (inactive). In the case of Cc1cccc(C(=O)N2CCN(S(=O)(=O)N3CCCCC3)CC2)c1, the binding response (% of control) is reported as 108% (inactive). For Cc1cccc2sc(N(CCCN(C)C)C(=O)CCS(=O)(=O)c3ccccc3)nc12, the binding response (% of control) was 119% (inactive). In the case of CC(C)(C)NC(=O)Cn1cnc([N+](=O)[O-])n1, the binding response (% of control) is reported as 2% [inhibitor] (active). For CCCCOC(=O)Cn1c(=O)n(CC(=O)OCCCC)c2cc(C)ccc21, the binding response (% of control) was 97% (inactive). In the case of CC(C)c1ccc(C(=O)NCCCc2ccccc2)cc1, the binding response (% of control) is reported as 2% [inhibitor] (active). With CCn1c(CC(=O)Nc2ccccc2)nnc1SCC(=O)N1CCOCC1 the binding response (% of control) was 96% (inactive). For CCCCN1C(N)=NC[C@@H]1Cc1ccccc1, the binding response (% of control) was 100% (inactive). With C/C=C/C(=O)OCc1csc(CC(=O)Nc2ccccc2C)n1 the binding response (% of control) was 94% (inactive). With COc1ccc(C)cc1Nc1n[n+](-c2ccccc2)c(-c2cccc(Cl)c2Cl)s1 the binding response (% of control) was 120% (inactive). For O=C(Cc1c(F)cccc1Cl)N1CCN(C(=O)c2ccco2)CC1, the binding response (% of control) was 99% (inactive). With O=C(CC1SCCNC1=O)Nc1ccc(Cl)c(Cl)c1 (centres undefined) the binding response (% of control) was 186% (active). CN1CCN(Cc2nc3cc(NC(=O)COc4ccc([N+](=O)[O-])cc4)ccc3n2C)CC1 was tested, and the binding response (% of control) was 109% (inactive). With CCN(CC)CCCNC(=O)c1ccc2c(=O)n(Cc3ccc4c(c3)OCO4)c(=S)[nH]c2c1 the binding response (% of control) was 144% (active). In the case of CC(C)(C)c1nnc(NC(=O)C2c3ccccc3Oc3ccccc32)s1, the binding response (% of control) is reported as 39% [inhibitor] (active). For Cc1cccc(NC(=O)c2cccc(C(F)(F)F)c2)c1, the binding response (% of control) was 91% (inactive). In the case of CC(=O)N[C@H]1[C@H]([C@H](O)[C@H](O)CO)OC(C(=O)O)=C[C@@H]1O, the binding response (% of control) is reported as 106% (inactive). COc1cc2c(cc1OC)C(c1ccccc1Br)NC(=O)C2 (centres undefined) was tested, and the binding response (% of control) was 103% (inactive). In the case of O=C(CN1CCN(c2ccccn2)CC1)Nc1ccc(Br)cc1, the binding response (% of control) is reported as 109% (inactive). In the case of O=[N+]([O-])c1ccc(N=Cc2c(O)ccc3ccccc23)cc1, the binding response (% of control) is reported as 95% (inactive). For COc1ccc(Nc2ncc(F)c(N3CCOCC3)n2)cc1, the binding response (% of control) was 78% (inactive). With c1csc(-c2nc(-c3ccncc3)no2)c1 the binding response (% of control) was 94% (inactive). Cc1noc(C)c1C(=O)OCC(=O)/C=C1\N(C)c2ccccc2C1(C)C was tested, and the binding response (% of control) was 96% (inactive). With Cc1ccc(CN(C)CC(=O)Nc2cccc([N+](=O)[O-])c2)o1 the binding response (% of control) was 83% (inactive). In the case of Cc1cc(C)n(CCNS(=O)(=O)c2ccc(Cl)cc2)n1, the binding response (% of control) is reported as 103% (inactive). For CCCCC1(C(=O)OCC)NC(c2ccc(O)cc2)C2C(=O)N(c3ccccc3)C(=O)C21 (centres undefined), the binding response (% of control) was 99% (inactive). For O=C(COC(=O)c1ccc(N2CCCC2=O)cc1)c1ccc(OC(F)F)cc1, the binding response (% of control) was 0% [inhibitor] (active). For CSc1ccc(S(=O)(=O)N2CCC(C(=O)NCc3ccncc3)CC2)cc1, the binding response (% of control) was 105% (inactive). In the case of CN(C)CCCNC(=S)N1CCN(c2nc(-c3ccccc3)cs2)CC1, the binding response (% of control) is reported as 149% (active). In the case of CCN(CC)CCOCCOc1ccc(Cl)c2ccccc12, the binding response (% of control) is reported as 7% [inhibitor] (active). For CCCOc1ccc(Cl)cc1Nc1nc(NCCO)nc(N2CCCC2)n1, the binding response (% of control) was 112% (inactive). For O=C(CN1CCN(S(=O)(=O)c2cc(Cl)ccc2Cl)CC1)c1ccc(O)c(O)c1, the binding response (% of control) was 97% (inactive). With CCn1c(SCC(=O)NC2CC2)nnc1-c1ccccc1OC the binding response (% of control) was 100% (inactive). With O=C1C(Cc2ccc(O)cc2)NC(=S)N1Cc1ccccc1 (centres undefined) the binding response (% of control) was 97% (inactive). With FC(F)(F)c1cccc(Nc2ncnc3ccccc23)c1 the binding response (% of control) was 103% (inactive). In the case of CCCNC(=O)NCc1ccc(N2CCCC2=O)cc1, the binding response (% of control) is reported as 98% (inactive). With COC(=O)CCCC1=CC2=CC(=O)C(C)(OC(=O)c3cccs3)C(=O)C2=CN1c1cccc(C#N)c1 (centres undefined) the binding response (% of control) was 96% (inactive). COc1ccc(CN2CC[C@H]3C=CC[C@@H](C(=O)N4CCOCC4)[C@H]3C2=O)cc1OC was tested, and the binding response (% of control) was 99% (inactive). In the case of S=C(NCc1ccc(Cl)cc1)NC1CCCCC1, the binding response (% of control) is reported as 106% (inactive). In the case of CCOc1ccc(N(CC(=O)NCCOc2ccccc2OC)S(=O)(=O)c2ccccc2)cc1, the binding response (% of control) is reported as 104% (inactive). In the case of Clc1cccc(N=C2NN=C(c3ccc4c(c3)OCCO4)CS2)c1, the binding response (% of control) is reported as 97% (inactive). For Cc1ccc(CN(N=Nc2nonc2N)c2nonc2N)c(C)c1, the binding response (% of control) was 92% (inactive). In the case of Cc1ccc2c(C)c(C(=O)N3CCN(c4ccncc4)CC3)oc2c1C, the binding response (% of control) is reported as 159% (active). With CC(C)c1c(C(=O)N/N=C/c2ccccc2C(=O)O)nnn1-c1nonc1N the binding response (% of control) was 102% (inactive). COc1ccc(SC[C@H](Cc2ccccc2)N2CCN(CCc3ccccc3)CCC2=O)cc1 was tested, and the binding response (% of control) was 158% (active). Cc1ccc2sc(N(CCN(C)C)C(=O)/C=C/c3cccs3)nc2c1C was tested, and the binding response (% of control) was 151% (active). With O=C(CCn1c(=O)[nH]c2ccccc2c1=O)NCCCN1CCN(c2cccc(Cl)c2)CC1 the binding response (% of control) was 108% (inactive). For COc1ccccc1NC(=O)CN(c1ccccc1OC)S(=O)(=O)c1ccccc1, the binding response (% of control) was 99% (inactive). For Cc1c(-c2ccccc2)cn2c1-c1ccc(C)n1CC2, the binding response (% of control) was 55% [inhibitor] (active). COc1cccc(CN(C)CC(=O)Nc2ccccc2C(=O)Nc2ccccc2)c1 was tested, and the binding response (% of control) was 88% (inactive). CC(C(=O)N1CCN(c2ccccc2F)CC1)c1ccc([N+](=O)[O-])cc1 (centres undefined) was tested, and the binding response (% of control) was 111% (inactive). O=C(c1ccc(Cl)cc1)n1cnc2ccccc21 was tested, and the binding response (% of control) was 106% (inactive). With COC(=O)c1ccccc1NC(=O)C1CCN(C(=O)N2CCOc3ccccc32)CC1 the binding response (% of control) was 103% (inactive). CC(=O)c1ccc(S(=O)(=O)N(C)CCCC(=O)N(C)Cc2ccccc2F)cc1 was tested, and the binding response (% of control) was 105% (inactive). With CC(C)(c1ccccc1)c1ccc(OCCN)cc1 the binding response (% of control) was 117% (inactive). With CN(C)CCCNC(=S)N1CCC(c2nc3ccccc3[nH]2)CC1 the binding response (% of control) was 116% (inactive). O=C(O)CSc1nnc(-c2ccc3c(c2)OCO3)n1-c1ccccc1 was tested, and the binding response (% of control) was 102% (inactive). With Cc1ccc(NC(=S)N(CCCN2CCC(C)CC2)Cc2ccco2)cc1 the binding response (% of control) was 107% (inactive). In the case of Cn1c(C(=O)NCCc2ccsc2)cc2c(=O)n(C)c3ccccc3c21, the binding response (% of control) is reported as 97% (inactive). O=C(NC1CC1)C1=C[C@H](c2coc3ccccc3c2=O)C[C@H](OCCCCO)O1 was tested, and the binding response (% of control) was 108% (inactive). Cc1ccc2nc(N(CCN(C)C)C(=O)C3=COCCO3)sc2c1 was tested, and the binding response (% of control) was 113% (inactive). In the case of CCN1C(=S)N[C@@H](CCc2ccccc2)[C@H](C(=O)OC)[C@H]1C, the binding response (% of control) is reported as 98% (inactive). For CC(=O)N(C)c1ccc(NC(=O)C(F)(F)F)cc1, the binding response (% of control) was -2% [inhibitor] (active). For Cc1ccc(C)c(NS(=O)(=O)c2c(C)[nH]c(C)c2C(=O)N2CCCCC2)c1, the binding response (% of control) was 103% (inactive). With Cc1ccccc1CN1C(=O)c2ccccc2Sc2ccc(C(=O)NCCCN3CCOCC3)cc21 the binding response (% of control) was 110% (inactive). CCCC[C@@H]1CN=C(N)N1CCc1cccc(F)c1 was tested, and the binding response (% of control) was 107% (inactive). CN1CCC(=O)N([C@H](CO)Cc2ccccc2)CC1 was tested, and the binding response (% of control) was 97% (inactive). With Cc1ccc(NC(=S)N(CCCN2CCCC2)Cc2cccn2Cc2ccc(Cl)cc2)cc1 the binding response (% of control) was 181% (active). In the case of CCOC(=O)C1CCN(C(=O)Cn2nc(C)c3c(C)n(-c4ccccc4)nc3c2=O)CC1, the binding response (% of control) is reported as 101% (inactive). CCCNC(=O)c1ccc(Cl)c(Cl)c1 was tested, and the binding response (% of control) was 101% (inactive). In the case of Cc1ccc(NC(=O)CN(C)CC(=O)Nc2cccc(F)c2)cc1[N+](=O)[O-], the binding response (% of control) is reported as 97% (inactive). For CC1CN(S(=O)(=O)c2cccc(C(F)(F)F)c2)CN1C(=O)N1CCOCC1 (centres undefined), the binding response (% of control) was 95% (inactive). For CCC(Cc1ccccc1)NS(=O)(=O)c1ccc2c(c1)NC(=O)CS2 (centres undefined), the binding response (% of control) was 102% (inactive). For CC1CC(C)CN(S(=O)(=O)c2cccc3nonc23)C1 (centres undefined), the binding response (% of control) was 109% (inactive). In the case of COc1cc(NC(=O)CCS(=O)(=O)c2ccc3c(c2)oc(=O)n3C)cc(OC)c1, the binding response (% of control) is reported as 100% (inactive). With O=C(N/N=C/c1cccc(O)c1)c1cc2c(ccc3ccccc32)o1 the binding response (% of control) was 97% (inactive). Cc1c(C)c2ccc(OCC(=O)N3CCN(c4cccc(Cl)c4)CC3)cc2oc1=O was tested, and the binding response (% of control) was 92% (inactive). With O=C(NCCc1ccc(Cl)cc1)C1CC(=O)N(C2CCCCC2)C1 (centres undefined) the binding response (% of control) was 98% (inactive). O=C(NCC1CC1)c1onc(CSc2ccccc2)c1C(=O)NCC1CC1 was tested, and the binding response (% of control) was 95% (inactive). For COc1cc(NC(=O)C2=CC(c3ccc(C)cc3)=NS(=O)(=O)N2C)cc(OC)c1OC, the binding response (% of control) was 105% (inactive). For Cc1ccc2c(c1)N(CC(=O)NCCc1ccc(Cl)cc1)C(=O)c1cccnc1O2, the binding response (% of control) was 98% (inactive). Fc1ccccc1COc1cccc2cccnc12 was tested, and the binding response (% of control) was 110% (inactive). CC1CN(C(=O)CCC(=O)NC2CCN(Cc3ccccc3)CC2)c2ccccc2O1 (centres undefined) was tested, and the binding response (% of control) was 107% (inactive). For CCOC(=O)c1c(-c2ccccc2)csc1NC(=S)NC(=O)c1ccccc1, the binding response (% of control) was 13% [inhibitor] (active). CN1/C(=C\C(=O)c2cccnc2Cl)C(C)(C)c2ccccc21 was tested, and the binding response (% of control) was 95% (inactive). For CCN(CC)C(=O)CC(c1ccc2c(c1)OCO2)c1c(OC)cc(OC)c2c(-c3ccccc3)cc(=O)oc12 (centres undefined), the binding response (% of control) was 143% (active). With COc1ccc(C(=O)NC(=S)N2CCNC(=O)C2CC(=O)OC(C)C)cc1 (centres undefined) the binding response (% of control) was 107% (inactive). In the case of COc1cc(/C=C2\SC(=S)N(Nc3ncc(C(F)(F)F)cc3Cl)C2=O)cc(OC)c1OC, the binding response (% of control) is reported as 61% [inhibitor] (active). O=C(NC1CCN(Cc2ccccc2)CC1)c1ccc(Oc2cc(Cl)cc(Cl)c2)o1 was tested, and the binding response (% of control) was 142% (active). For CC(C)(C)NC(=O)NC(=O)COC(=O)C1c2ccccc2Oc2ccccc21, the binding response (% of control) was 100% (inactive).
